According to PubChem BioAssay (NCI):
Compounds without any hit were thinned out: in the full panel of roughly 83,000, 20% have a hit.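 Percent growth is the endpoint: 0 to 100 indicates growth inhibition (40 means 60% inhibition), 0 means no net growth, and negative values indicate cell death.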 A number with no mark means an inactive call. Calls of active or inactive are those of the source. The calls were made as follows: active = growth percent below 10; inactive = the rest.

Experiments:
Assay in all cases: NCI-60 one-dose screen, 48 h (100 = growth as untreated, 0 = no growth, -100 = all killed)
Details in all cases: 10 µM unless noted
NCI-H23 lung = tested on: NCI-H23 lung
NCI-H226 lung = tested on: NCI-H226 lung
NCI-H322M lung = tested on: NCI-H322M lung
HOP-62 NSCLC = tested on: HOP-62 NSCLC
NCI-H460 lung = tested on: NCI-H460 lung
HOP-92 NSCLC = tested on: HOP-92 NSCLC
NCI-H522 lung = tested on: NCI-H522 lung
A549/ATCC NSCLC = tested on: A549/ATCC NSCLC
786-0 renal = tested on: 786-0 renal
COLO 205 colon = tested on: COLO 205 colon
DU-145 prostate = tested on: DU-145 prostate
K-562 leukemia = tested on: K-562 leukemia
MALME-3M melanoma = tested on: MALME-3M melanoma
MDA-MB-231 breast = tested on: MDA-MB-231 breast
RXF 393 renal = tested on: RXF 393 renal
SF-268 CNS = tested on: SF-268 CNS
SF-295 CNS = tested on: SF-295 CNS
SF-539 CNS = tested on: SF-539 CNS
UACC-257 melanoma = tested on: UACC-257 melanoma
M14 melanoma = tested on: M14 melanoma

SMILES	growth (NCI-H23 lung)	growth (NCI-H226 lung)	growth (NCI-H322M lung)	growth (HOP-62 NSCLC)	growth (NCI-H460 lung)	growth (HOP-92 NSCLC)	growth (NCI-H522 lung)	growth (A549/ATCC NSCLC)	growth (786-0 renal)	growth (COLO 205 colon)	growth (DU-145 prostate)	growth (K-562 leukemia)	growth (MALME-3M melanoma)	growth (MDA-MB-231 breast)	growth (RXF 393 renal)	growth (SF-268 CNS)	growth (SF-295 CNS)	growth (SF-539 CNS)	growth (UACC-257 melanoma)	growth (M14 melanoma)
CCOC(=O)/C=C1\SC(=Nc2ccc(C#N)cc2)N(CCN2C(=O)/C(=C/C(=O)OCC)SC2=Nc2ccc(C#N)cc2)C1=O	52%	92.9%	86.6%	51.3%	31.6%	80.4%	36.4%	77.5%	48.5%	18.6%	41.7%	7.43% (active)	98.6%	16.3%	49.7%	29.7%	76.8%	41.6%	77.3%	52.3%
CCOCCc1c(O)nc(SC)[nH]c1=O	91.9%	92%	111%	93.3%	107%	99.1%	94.7%	103%	103%	105%	107%	112%	130%	111%	161%	116%	113%	93.7%	23.9%	98.9%
COC(=O)/C=C1\SC(=Nc2cccc(Cl)c2)N(CCc2c[nH]c3ccccc23)C1=O	69.9%	101%	62%	41.5%	51.3%	82.4%	24.2%	48%	60.6%	12.1%	54.5%	24.3%	45.9%	39.5%	44.8%	49.5%	55.1%	69.9%	37.1%	42.4%
COc1cc(F)c(-c2nc3c(C)cccc3n2Cc2c(F)cccc2F)c(F)c1	79.8%	88.7%	87.5%	83.3%	77.8%	81.3%	73.4%	69.1%	85.7%	98%	108%	76.2%	79.5%	89.2%	97.8%	84.3%	79.9%	101%	76.2%	86.3%
COc1ccc2nc(-c3ccc(Cl)cc3)cc(-c3nnc(SC/C(=N/O)c4ccccc4)o3)c2c1	26.1%	42.7%	67.9%	59.4%	29.6%	60.7%	45.7%	37.3%	24.9%	31.5%	29.7%	20.1%	25.5%	49.6%	5.44% (active)	55.3%	36.3%	43.5%	60.1%	25.2%
O=C1C(=O)c2c(nc3ccc(C(F)(F)F)cn23)-c2ccccc21	-30.8% (active)	-96.6% (active)	-94.8% (active)	-97.5% (active)	-64.8% (active)	-77.9% (active)	-72.4% (active)	-51.4% (active)	-80.8% (active)	-78.9% (active)	-96.3% (active)	-41.9% (active)	-97.3% (active)	-22.7% (active)	-94.8% (active)	-78.7% (active)	-96.5% (active)	-97.4% (active)	-97.1% (active)	-79.5% (active)
COC(=O)c1cc2c3c(cc(O)c2[nH]1)N(C(=O)C1Cc2cc(OC)c(OC)c(OC)c2N1)CC3CCl (stereo not given)	-48.7% (active)	-35.1% (active)	-16.2% (active)	-54.7% (active)	-17.9% (active)	-35.9% (active)	-60.6% (active)	-21% (active)	-47.6% (active)	-70.4% (active)	-99.1% (active)	1.56% (active)	-58.1% (active)	-41.3% (active)	-99.4% (active)	-5.75% (active)	-40.6% (active)	-74.7% (active)	-72.3% (active)	-25.1% (active)
Cc1nccc2c3ccc(OCc4cn(-c5ccccc5)nn4)cc3n(CCCc3ccccc3)c12	80.8%	85.7%	75.6%	78.2%	59.2%	57.3%	57.5%	52.2%	80%	50.7%	88.6%	36.5%	90.4%	79.6%	69.7%	88.3%	74.8%	78.2%	55.9%	83.3%
COc1cc(C2=N/C(=C\c3cc4ccccc4nc3Oc3ccccc3)C(=O)N2C(=N)N)cc(OC)c1OC	71%	18.7%	55.4%	-0.576% (active)	52.1%	27.9%	60.3%	77.1%	28.6%	90.4%	80.4%	82.3%	57.8%	42.4%	42%	30.7%	55.1%	33.4%	76.4%	74.2%
c1ccc2c3c([nH]c2c1)C(c1ccc(C2NCCc4c2[nH]c2ccccc42)cc1)NCC3 (stereo not given)	72.4%	77.1%	-1.54% (active)	-70.3% (active)	-71.6% (active)	20.8%	-72.4% (active)	-85.1% (active)	-68.1% (active)	-81.5% (active)	-35.1% (active)	-57.6% (active)	-50.3% (active)	-56.2% (active)	33.9%	-29.2% (active)	-72.2% (active)	-15.5% (active)	-41.7% (active)	-84.9% (active)
COc1cc(C(C)c2ccc3c(ccn3C)c2)cc(OC)c1OC (stereo not given)	29.3%	67.2%	42.8%	29.4%	2.89% (active)	48.2%	11.3%	16.3%	22.6%	-56.6% (active)	-15.3% (active)	6.54% (active)	68%	28.1%	53.1%	31.4%	15.5%	-6.4% (active)	61%	11.3%
C#C[C@@]1(O)[C@@H](CO)O[C@@H](n2cc(Br)c3c(N)ncnc32)[C@@H]1O	2.83% (active)	21.2%	1.46% (active)	-5.18% (active)	-36% (active)	-27.2% (active)	-30.7% (active)	-51.8% (active)	-48.5% (active)	-36.8% (active)	5% (active)	5.03% (active)	5.66% (active)	2.76% (active)	-30.9% (active)	13.9%	2.42% (active)	-60.8% (active)	57.5%	0.212% (active)
NC(=O)C(O)(c1ccccc1)c1ccccc1	101%	99.2%	105%	91.6%	104%	83.2%	84.2%	91%	102%	115%	105%	99.6%	113%	108%	123%	110%	99.7%	103%	91.8%	97.1%
CC(C)(C#N)c1cc(F)cc(C(=O)Nc2cc(Nc3ncccc3-c3ncnc4nc[nH]c34)ccc2F)c1	16.8%	41.3%	53.3%	44.9%	30.5%	-0.389% (active)	7.73% (active)	42.1%	63%	6.56% (active)	56.1%	5.97% (active)	-28.4% (active)	22.4%	34.1%	60.6%	46.1%	20.8%	23.7%	5.28% (active)
COc1cc(/C=C/CO)cc(OC)c1O[C@@H]1O[C@H](CO)[C@@H](O)[C@H](O)[C@H]1O	102%	86.2%	107%	94.2%	103%	94%	94.8%	91.7%	96.7%	107%	110%	96.6%	102%	90.2%	100%	102%	98.7%	105%	96.3%	104%
NC(=O)c1ccc2nc3c(n2c1)C(=O)C(=O)c1ccccc1-3	-38.3% (active)	-49.7% (active)	-98.2% (active)	-87.8% (active)	-50.7% (active)	-80.9% (active)	-48.9% (active)	-43.1% (active)	-99.4% (active)	-69% (active)	-96.3% (active)	-28.2% (active)	-97.3% (active)	-17.3% (active)	-96.5% (active)	-70.2% (active)	-98.7% (active)	-98.5% (active)	-98.3% (active)	-88% (active)
